From PubChem BioAssay (Tox21)
Several values for one entry are separate records, joined by “and”; a condition that tells them apart may be missing. Identical values can stand only once. Records with an inconclusive call do not appear. Some structures have more than one record in an assay (separate samples or runs), and their calls can disagree. Activity calls are given as the source filed them. Unless noted, the call rests on the fitted dose curve.

What was measured:
[1] = Nuclear factor erythroid 2-related factor 2/antioxidant responsive element (Nrf2/ARE) small molecule agonists: qHTS cell viability counter screen in human keratinocytes (AID 1919968; active means well fitted curve in the direction sought with a large enough effect in the repeat runs; an effect the other way counts as inactive or inconclusive; further: nearly all actives have a fitted effect of over 55% in size)
Method in brief: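 Stably transfected HaCaT (KeratinoSens), 1,500/well. Test agents in DMSO were applied for 23 h, 37 C/5% CO2. CellTiter-Fluor was incubated 1 h before the fluorescence read.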

[2] = Nuclear factor erythroid 2-related factor 2/antioxidant responsive element (Nrf2/ARE) small molecule agonists: luciferase reporter gene qHTS assay in human keratinocytes (AID 1919969); further: nearly all actives have a fitted effect of over 35% in size; further: potency means the concentration at half of the fitted maximal effect
[3] = target: Gonadotropin-releasing hormone receptor (Homo sapiens) (UniProt P30968); assay: Human gonadotropin-releasing hormone receptor (GnRHR) small molecule agonists, calcium flux assay in GnRHR-HEK293 cells (AID 1920063); further: nearly all actives have a fitted effect of over 35% in size
Method in brief: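 Stable human GnRHR HEK293 line. 18 h plating, then calcium dye for 1 h at 37 C. Agonist-mode compound addition from DMSO stocks; fluorescence monitored 3 min.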

[4] = target: KiSS-1 receptor (Homo sapiens) (UniProt Q969F8); assay: Human kisspeptin (KISS1R) small molecule agonists, calcium flux assay in KISS1R-HEK293 cells (AID 1920064; active means well fitted curve in the direction sought with a large enough effect in the repeat runs; an effect the other way counts as inactive or inconclusive)
Method in brief: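 After overnight (18 h) culture at 37 C/5% CO2, human KISS1R-HEK293 cells received calcium dye for 1 h, then test compound; emission at 540 nm (excitation 480 nm) was tracked for 3 min.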

[5] = G protein-coupled receptor (GPCR) small molecule agonists, calcium flux assay: HEK293 wild type cell line counter screen (AID 1920065)
Method in brief: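 Following 18 h incubation at 37 C/5% CO2, plates got calcium dye for 1 h; compounds, ATP or DMSO were then pinned in and fluorescence followed kinetically (480/540 nm).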

[6] = p53 small molecule agonists, cell-based qHTS assay with human liver microsomes (AID 1963577);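 further: p53 response element beta-lactamase reporter cells with liver microsomes plus NADPH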
Method in brief: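 p53RE-bla cells; 5 h settle, 37 C/5% CO2; cpd + HLM 0.5 mg/mL + NADPH 0.5 mg/mL (final); 16 h 37 C; LiveBLAzer 2 h RT dark; fluorescence readout.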

[7] = p53 small molecule agonists, cell-based qHTS assay with rat liver microsomes (AID 1963578)
Method in brief: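 Rat liver microsome activation: microsomes 0.5 mg/mL, NADPH 0.5 mg/mL final; p53RE-bla cells, 16 h 37 C; LiveBLAzer readout, 2 h RT dark.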

[8] = p53 small molecule agonists, cell-based qHTS assay with human liver microsomes: qHTS cell viability counter screen (AID 1963579); further: nearly all actives have a fitted effect of over 45% in size; further: potency means the concentration at half of the fitted maximal effect
Method in brief: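 Luminescent CellTiter-Glo read-out, 30 min at room temperature, gauged cytotoxicity in p53RE-bla cells exposed 16 h at 37 C to DMSO-dissolved compounds with metabolic activation by human liver microsomes and NADPH, each 0.5 mg/mL final.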

[9] = p53 small molecule agonists, cell-based qHTS assay with rat liver microsomes: qHTS cell viability counter screen (AID 1963580); further: nearly all actives have a fitted effect of over 45% in size
Method in brief: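 Counter screen for cytotoxicity under metabolic activation: rat liver microsomes and NADPH, 0.5 mg/mL final each, added with compounds to p53RE-bla HCT-116 cells; 16 h at 37 C, then ATP luminescence read.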

[10] = p53 small molecule agonists, cell-based qHTS assay: qHTS cell viability counter screen (AID 1963581); further: nearly all actives have a fitted effect of over 45% in size
Method in brief: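 qHTS counter screen: 16 h compound exposure at 37 C of p53RE-bla HCT-116 cells (4,000 per well, seeded 5 h prior), cell viability by ATP luminescence.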

[11] = p53 small molecule agonists, cell-based qHTS assay (AID 1963582; active means well fitted activation curve with a large enough effect in the signal ratio in the repeat runs, not every such curve was filed as active; the % refers to the signal ratio)
Method in brief: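 Measured: fluorescence from cleaved LiveBLAzer substrate. System: p53RE-bla cells, 16 h compound treatment at 37 C, 2 h substrate step at room temperature.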

[12] = target: 5-hydroxytryptamine receptor 2A (Homo sapiens) (UniProt P28223); assay: 5-hydroxytryptamine receptor 2A (HTR2A) small molecule antagonists, cell-based qHTS assay (AID 1963586); further: nearly all actives have a fitted effect of over 45% in size; further: potency means the concentration at half of the fitted maximal effect
Method in brief: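 CHO cells stably expressing human HTR2A were plated for 18 h at 37 C, then loaded with calcium dye for 1 h. Compounds were preincubated 5 min at room temperature before DOI (4 nM solution) was added. Kinetic fluorescence was read for 3 min.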

[13] = target: 5-hydroxytryptamine receptor 2A (Homo sapiens) (UniProt P28223); assay: 5-hydroxytryptamine receptor 2A (HTR2A) small molecule agonists, cell-based qHTS assay (AID 1963587); further: nearly all actives have a fitted effect of over 30% in size
Method in brief: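 HTR2A-CHO cells, plated 18 h at 37 C/5% CO2, dye-loaded 1 h at 37 C; compounds in DMSO added by pin tool (agonist mode). Intracellular calcium flux read as kinetic fluorescence on FDSS over 2 min at 1 s intervals.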

[14] = target: Muscarinic acetylcholine receptor M1 (Homo sapiens) (UniProt P11229); assay: Cholinergic receptor muscarinic 1 (CHRM1) small molecule antagonists, cell-based qHTS assay (AID 1963588); further: nearly all actives have a fitted effect of over 40% in size
Method in brief: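 Compounds were tested at 15 concentrations in three independent runs. Dye-loaded CHRM1-CHO cells were exposed 5 min at room temperature before stimulation by acetylcholine added at 50nM. Intracellular calcium was read kinetically on FDSS for 3 min.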

[15] = target: Muscarinic acetylcholine receptor M1 (Homo sapiens) (UniProt P11229); assay: Cholinergic receptor muscarinic 1 (CHRM1) small molecule agonists, cell-based qHTS assay (AID 1963589); further: nearly all actives have a fitted effect of over 35% in size
Method in brief: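 Kinetic fluorescence (1 s intervals) of calcium-sensitive dye in human M1 CHO cells after compound addition; cells pre-incubated 18 h at 37 C/5% CO2 and dye-loaded 1 h.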

[16] = cAMP Responsive Elements (CRE) small molecule agonists, cell-based qHTS assay (AID 1963590)
Method in brief: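 Test agents in DMSO were incubated 3 h at 37 C/5% CO2 with CRE-bla HEK 293T cells seeded 18 h earlier; LiveBLAzer B/G FRET substrate was added and read after 2 h at room temperature.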

[17] = target: Beta-2 adrenergic receptor (Homo sapiens) (UniProt P07550); assay: Adrenergic beta2 receptor (ADRB2) small molecule antagonists, cell-based qHTS assay (AID 1963592); further: series mostly up to about 92 µM; nearly all actives have a fitted effect of over 50% in size
Method in brief: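 Assay format: CHO-ADRB2 cells, 18-20hr seeding at 37C/5% CO2, then compound plus 1nM isoproterenol agonist mix for 0.5hr RT. Homogeneous time-resolved fluorescence cAMP detection after 1hr, expressed as 665/615 nm ratio.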

[18] = target: D(2) dopamine receptor (Homo sapiens) (UniProt P14416); assay: Dopamine D2 receptor (DRD2) small molecule agonists, cell-based qHTS assay (AID 1963594); further: nearly all actives have a fitted effect of over 35% in size
Method in brief: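 HEK293 cells stably expressing DRD2 were cultured 24 h at 37 C, then given Ro20-1724 (0.1 mM final) and compounds for 10 min at room temperature. NKH477 (200nM) was then added for 30 min. cAMP was read by HTRF.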

[19] = target: D(2) dopamine receptor (Homo sapiens) (UniProt P14416); assay: Dopamine D2 receptor (DRD2) small molecule antagonists, cell-based qHTS assay (AID 1963595; active means well fitted inhibition curve with a large enough effect in the signal ratio in the repeat runs, with a control signal flat; the % refers to the signal ratio)
Method in brief: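 Human DRD2 antagonist qHTS measuring cAMP by HTRF. The cells are exposed to compound for 10 min, then to NKH477 (200 nM) and quinpirole (12 nM) for 30 min at RT, with Ro20-1724 (0.1 mM) present throughout.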

[20] = cAMP Responsive Elements (CRE) small molecule antagonists, cell-based qHTS assay (AID 1963591; active means well fitted inhibition curve with a large enough effect in the signal ratio in the repeat runs, not every such curve was filed as active; the % refers to the signal ratio)
Method in brief: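 Reporter line CRE-bla HEK 293T in dialyzed-FBS DMEM; cells preincubated 18 h, treated 3 h with compound plus NKH477 (0.25 uM final); LiveBLAzer FRET, 2 h RT.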

Measured: Potency

Chain of KiSS-1 receptor (Homo sapiens) (Q969F8 whole entry, looked up): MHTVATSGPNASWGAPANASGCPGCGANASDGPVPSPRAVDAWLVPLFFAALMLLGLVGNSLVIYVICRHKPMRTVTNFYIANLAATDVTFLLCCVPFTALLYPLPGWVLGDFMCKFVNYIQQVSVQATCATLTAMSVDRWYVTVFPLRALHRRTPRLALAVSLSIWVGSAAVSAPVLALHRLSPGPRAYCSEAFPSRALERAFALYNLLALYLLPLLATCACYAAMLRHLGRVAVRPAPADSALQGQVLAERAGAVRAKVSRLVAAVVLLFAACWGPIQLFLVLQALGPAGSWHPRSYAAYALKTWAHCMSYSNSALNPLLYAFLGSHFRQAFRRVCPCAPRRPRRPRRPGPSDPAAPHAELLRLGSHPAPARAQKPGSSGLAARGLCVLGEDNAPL
Chain of D(2) dopamine receptor (Homo sapiens) (P14416 whole entry, looked up): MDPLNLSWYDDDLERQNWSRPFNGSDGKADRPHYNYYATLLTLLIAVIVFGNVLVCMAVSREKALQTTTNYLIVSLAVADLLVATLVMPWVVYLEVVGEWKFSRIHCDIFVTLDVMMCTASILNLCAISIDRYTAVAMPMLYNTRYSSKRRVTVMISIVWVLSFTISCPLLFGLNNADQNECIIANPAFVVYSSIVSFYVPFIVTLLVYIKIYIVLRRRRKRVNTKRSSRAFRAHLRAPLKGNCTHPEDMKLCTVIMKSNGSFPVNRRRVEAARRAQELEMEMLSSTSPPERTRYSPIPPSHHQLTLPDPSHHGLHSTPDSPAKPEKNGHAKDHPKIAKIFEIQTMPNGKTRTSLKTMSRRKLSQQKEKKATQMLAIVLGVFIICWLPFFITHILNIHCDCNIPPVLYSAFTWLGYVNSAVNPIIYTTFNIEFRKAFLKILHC
Chain of 5-hydroxytryptamine receptor 2A (Homo sapiens) (P28223 whole entry, looked up): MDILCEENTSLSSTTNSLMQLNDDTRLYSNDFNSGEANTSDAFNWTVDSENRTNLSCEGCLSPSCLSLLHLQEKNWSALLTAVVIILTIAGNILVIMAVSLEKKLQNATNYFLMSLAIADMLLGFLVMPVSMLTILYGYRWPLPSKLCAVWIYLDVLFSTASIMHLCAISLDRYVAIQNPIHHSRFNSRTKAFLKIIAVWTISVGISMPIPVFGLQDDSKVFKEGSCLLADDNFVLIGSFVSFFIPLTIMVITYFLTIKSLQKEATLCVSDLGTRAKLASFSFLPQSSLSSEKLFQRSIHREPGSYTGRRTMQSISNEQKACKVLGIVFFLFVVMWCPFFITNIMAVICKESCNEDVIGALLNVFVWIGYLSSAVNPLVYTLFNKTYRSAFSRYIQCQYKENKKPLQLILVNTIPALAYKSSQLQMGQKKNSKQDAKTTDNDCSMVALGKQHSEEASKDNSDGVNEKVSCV
Chain of Beta-2 adrenergic receptor (Homo sapiens) (P07550 whole entry, looked up): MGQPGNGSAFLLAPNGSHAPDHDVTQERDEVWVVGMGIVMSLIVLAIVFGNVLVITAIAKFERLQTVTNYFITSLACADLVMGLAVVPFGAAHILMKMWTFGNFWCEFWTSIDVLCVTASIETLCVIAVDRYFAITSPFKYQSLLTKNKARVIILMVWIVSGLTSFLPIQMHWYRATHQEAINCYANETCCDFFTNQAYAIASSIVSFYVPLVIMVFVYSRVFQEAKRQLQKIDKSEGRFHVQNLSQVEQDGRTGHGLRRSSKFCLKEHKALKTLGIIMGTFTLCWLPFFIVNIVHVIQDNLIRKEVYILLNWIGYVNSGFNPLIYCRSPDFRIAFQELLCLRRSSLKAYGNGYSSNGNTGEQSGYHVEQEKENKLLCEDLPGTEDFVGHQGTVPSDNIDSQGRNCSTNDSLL
Chain of Muscarinic acetylcholine receptor M1 (Homo sapiens) (P11229 whole entry, looked up): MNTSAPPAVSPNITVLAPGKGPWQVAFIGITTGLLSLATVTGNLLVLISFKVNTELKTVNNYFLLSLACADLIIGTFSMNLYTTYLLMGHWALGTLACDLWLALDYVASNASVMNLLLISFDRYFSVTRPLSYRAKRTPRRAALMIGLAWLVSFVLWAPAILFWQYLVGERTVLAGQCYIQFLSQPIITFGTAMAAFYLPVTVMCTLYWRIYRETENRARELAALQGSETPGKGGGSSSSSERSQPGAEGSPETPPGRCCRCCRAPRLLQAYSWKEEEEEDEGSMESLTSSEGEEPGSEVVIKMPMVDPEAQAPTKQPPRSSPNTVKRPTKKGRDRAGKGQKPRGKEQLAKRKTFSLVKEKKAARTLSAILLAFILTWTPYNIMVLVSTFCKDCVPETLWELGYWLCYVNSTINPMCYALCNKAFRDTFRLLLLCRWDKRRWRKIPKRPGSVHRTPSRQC
Chain of Gonadotropin-releasing hormone receptor (Homo sapiens) (P30968 whole entry, looked up): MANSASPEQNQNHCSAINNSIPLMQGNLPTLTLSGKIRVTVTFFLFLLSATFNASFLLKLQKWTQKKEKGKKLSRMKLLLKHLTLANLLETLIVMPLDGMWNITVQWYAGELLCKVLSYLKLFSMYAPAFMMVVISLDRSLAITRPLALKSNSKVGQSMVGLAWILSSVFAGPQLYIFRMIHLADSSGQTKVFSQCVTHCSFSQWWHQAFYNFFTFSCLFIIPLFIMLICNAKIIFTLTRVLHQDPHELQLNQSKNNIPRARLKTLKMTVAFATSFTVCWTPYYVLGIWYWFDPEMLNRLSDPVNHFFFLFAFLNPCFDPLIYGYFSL

CNC(=S)N(C)C
inactive: [1] | [2] | [3] | [4] | [5] | [6] | [7] | [8] | [9] | [10] | [11] | [12] | [13] | [14] | [15] | [16] | [17] | [18] | [19]

Clc1ccccn1
inactive: [1] | [2] | [3] | [4] | [5] | [6] | [7] | [8] | [9] | [10] | [11] | [12] | [13] | [14] | [15] | [16] | [20] | [18] | [19]

O=C(Cl)c1cccc(C(=O)Cl)c1
inactive: [1] | [2] | [3] | [4] | [5] | [6] | [7] | [8] | [9] | [10] | [11] | [12] | [13] | [14] | [15] | [16] | [20] | [17] | [18] | [19]

O=C1CCc2ccccc2O1
inactive: [1] | [2] | [3] | [4] | [5] | [6] | [7] | [8] | [9] | [10] | [11] | [12] | [13] | [14] | [15] | [16] | [20] | [18] | [19]

CC(=O)Nc1ccc(CC(=O)O)cc1
inactive: [1] | [2] | [3] | [4] | [5] | [6] | [7] | [8] | [9] | [10] | [11] | [13] | [14] | [15] | [16] | [20] | [18] | [19]
inactive and 410 nM (active): [12]

CCC(O)OCCCOC (stereo unspecified)
inactive: [1] | [2] | [3] | [4] | [5] | [6] | [7] | [8] | [9] | [10] | [11] | [12] | [13] | [14] | [15] | [16] | [17] | [18] | [19]

CCCCCCCCCCCCCCCC(=O)OC(C)C
inactive: [1] | [2] | [3] | [4] | [5] | [6] | [7] | [8] | [9] | [10] | [11] | [12] | [13] | [14] | [15] | [16] | [17] | [18] | [19]

CCO[Si](CCCNC(N)=O)(OCC)OCC
inactive: [1] | [2] | [3] | [4] | [5] | [6] | [7] | [8] | [9] | [10] | [11] | [12] | [13] | [14] | [15] | [16] | [17] | [18] | [19]

C/C=C(C)/C=C/C=C(C)C
inactive: [1] | [3] | [4] | [5] | [6] | [7] | [8] | [9] | [10] | [11] | [12] | [13] | [14] | [15] | [16] | [20] | [18] | [19]
active: [2] 60.4 µM and 54.5 µM

COc1ccc(CCC(C)=O)cc1
inactive: [1] | [2] | [3] | [4] | [5] | [6] | [7] | [8] | [9] | [10] | [11] | [12] | [13] | [14] | [15] | [20] | [17] | [18] | [19]

CCCCCC1C(=O)CCC1CC(=O)OC (stereo unspecified)
inactive: [1] | [2] | [3] | [4] | [5] | [6] | [7] | [8] | [9] | [10] | [11] | [12] | [13] | [14] | [15] | [16] | [17] | [18] | [19]

Cc1ccccc1C=O
inactive: [1] | [2] | [3] | [4] | [5] | [6] | [7] | [8] | [9] | [10] | [11] | [12] | [13] | [14] | [15] | [16] | [20] | [17] | [18] | [19]

COC(=O)/C=C\C(=O)OC
inactive: [1] | [2] | [3] | [4] | [5] | [6] | [7] | [8] | [9] | [10] | [11] | [12] | [13] | [14] | [15] | [16] | [20] | [17] | [18] | [19]

Cc1cc(C(C)(C)C)c(O)c(C(C)(C)C)c1
inactive: [1] | [3] | [4] | [5] | [6] | [7] | [8] | [9] | [10] | [11] | [12] | [13] | [14] | [15] | [16] | [17] | [18] | [19]
active: [2] 24.4 µM and 48.6 µM

Nc1ccc2c(c1)C(=O)c1ccccc1C2=O
inactive and 4.08 µM (active): [8]
inactive: [1] | [3] | [4] | [5] | [6] | [7] | [9] | [10] | [11] | [12] | [13] | [14] | [15] | [20] | [17]
active: [2] 756 nM and 243 nM
